Test results: PubChem BioAssay AID1159580 (chemical genetic matrix, 2015)
In all, about 5,500 compounds went through this assay and about 2,000 (36%) were called active. Not shown: some 18% with an inconclusive outcome. No stated cut-off is given here; in the data, active means normalized growth mostly below about 0.91 (no sharp cut-off); inconclusive means no clear call, values can overlap the other calls; inactive means mostly above about 0.92. The list shows a part of the results.

Test: chemical genetic growth profiling, strain panel (AID 1159580);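 further: tested at 20 µM; growth read once vehicle control cultures reached saturation at 30 °C; 1 = growth at the plate median or of vehicle wells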
Conditions: growth OD

Measured: normalized growth

Cc1c(NC(=O)c2cccnc2)c(=O)n(-c2ccccc2)n1C
inactive: S. cerevisiae deletion strains, locus YJR066W, strain TOR1, stronger effect = lower value 0.958 | S. cerevisiae deletion strains, locus YJR075W, strain HOC1, stronger effect = lower value 0.99 | S. cerevisiae deletion strains, locus YKL009W, strain mrt4, stronger effect = lower value 0.958 | S. cerevisiae deletion strains, locus YKL068W, stronger effect = lower value 0.99 | S. cerevisiae deletion strains, locus YKL085W, strain MDH1 (second series), stronger effect = lower value 0.988 | S. cerevisiae deletion strains, locus YKL085W, strain MDH1, stronger effect = lower value 0.988 | S. cerevisiae deletion strains, locus YKL160W, strain elf1, stronger effect = lower value 1.02 | S. cerevisiae deletion strains, locus YKL190W, strain CNB1, stronger effect = lower value 0.989 | S. cerevisiae deletion strains, locus YKR001C, strain vps1, stronger effect = lower value 0.991 | S. cerevisiae deletion strains, locus YKR026C, strain gcn3, stronger effect = lower value 0.997 | S. cerevisiae deletion strains, locus YKR091W, strain srl3, stronger effect = lower value 1 | S. cerevisiae deletion strains, locus YLL001W, strain dnm1, stronger effect = lower value 0.986 | S. cerevisiae deletion strains, locus YLL026W, stronger effect = lower value 0.993 | S. cerevisiae deletion strains, locus YLL041C, strain sdh2, stronger effect = lower value 0.996 | S. cerevisiae deletion strains, locus YLR027C, strain aat2, stronger effect = lower value 1 | S. cerevisiae deletion strains, locus YLR039C, strain RIC1, stronger effect = lower value 0.974 | S. cerevisiae deletion strains, locus YLR058C, strain SHM2, stronger effect = lower value 0.982 | S. cerevisiae deletion strains, locus YLR102C, strain apc9, stronger effect = lower value 0.989 | S. cerevisiae deletion strains, locus YLR113W, strain HOG1, stronger effect = lower value 1.06 | S. cerevisiae deletion strains, locus YLR221C, strain rsa3, stronger effect = lower value 1.01 | S. cerevisiae deletion strains, locus YLR258W, strain gsy2, stronger effect = lower value 0.997 | S. cerevisiae deletion strains, locus YLR262C, strain YPT6 (second series), stronger effect = lower value 1.02 | S. cerevisiae deletion strains, locus YLR262C, strain YPT6, stronger effect = lower value 0.961 | S. cerevisiae deletion strains, locus YLR268W, strain sec22, stronger effect = lower value 0.982 | S. cerevisiae deletion strains, locus YLR320W, strain mms22, stronger effect = lower value 1 | S. cerevisiae deletion strains, locus YLR330W, strain CHS5, stronger effect = lower value 1 | S. cerevisiae deletion strains, locus YLR342W, strain FKS1 (second series), stronger effect = lower value 1.09 | S. cerevisiae deletion strains, locus YLR342W, strain FKS1, stronger effect = lower value 1 | S. cerevisiae deletion strains, locus YLR357W, strain rsc2, stronger effect = lower value 0.963 | S. cerevisiae deletion strains, locus YLR370C, strain arc18, stronger effect = lower value 1 | S. cerevisiae deletion strains, locus YLR371W, strain rom2, stronger effect = lower value 0.998 | S. cerevisiae deletion strains, locus YLR384C, strain iki3, stronger effect = lower value 0.999 | S. cerevisiae deletion strains, locus YLR418C, strain cdc73, stronger effect = lower value 1.01 | S. cerevisiae deletion strains, locus YML016C, strain PPZ1, stronger effect = lower value 0.994 | S. cerevisiae deletion strains, locus YML032C, strain rad52, stronger effect = lower value 0.971 | S. cerevisiae deletion strains, locus YML120C, strain ndi1, stronger effect = lower value 1.02 | S. cerevisiae deletion strains, locus YML124C, strain tub3, stronger effect = lower value 0.999 | S. cerevisiae deletion strains, locus YMR058W, strain fet3, stronger effect = lower value 1 | S. cerevisiae deletion strains, locus YMR078C, strain ctf18, stronger effect = lower value 0.984 | S. cerevisiae deletion strains, locus YMR125W, strain sto1, stronger effect = lower value 0.969 | S. cerevisiae deletion strains, locus YMR129W, stronger effect = lower value 0.997 | S. cerevisiae deletion strains, locus YMR205C, strain PFK2, stronger effect = lower value 0.959 | S. cerevisiae deletion strains, locus YMR223W, strain ubp8, stronger effect = lower value 1.02 | S. cerevisiae deletion strains, locus YMR231W, strain pep5, stronger effect = lower value 1 | S. cerevisiae deletion strains, locus YMR263W, strain SAP30, stronger effect = lower value 0.987 | S. cerevisiae deletion strains, locus YMR307W, strain GAS1, stronger effect = lower value 0.961 | S. cerevisiae deletion strains, locus YNL067W, strain RPL9B, stronger effect = lower value 0.971 | S. cerevisiae deletion strains, locus YNL071W, strain lat1, stronger effect = lower value 1.01 | S. cerevisiae deletion strains, locus YNL153C, strain GIM3, stronger effect = lower value 0.952 | S. cerevisiae deletion strains, locus YNL183C, strain NPR1, stronger effect = lower value 0.967 | S. cerevisiae deletion strains, locus YNL209W, strain ssb2, stronger effect = lower value 1.01 | S. cerevisiae deletion strains, locus YNL233W, strain BNI4, stronger effect = lower value 0.941 | S. cerevisiae deletion strains, locus YNL248C, strain rpa49, stronger effect = lower value 1.01 | S. cerevisiae deletion strains, locus YNL250W, strain rad50, stronger effect = lower value 0.975 | S. cerevisiae deletion strains, locus YNL271C, strain bni1, stronger effect = lower value 0.991 | S. cerevisiae deletion strains, locus YNL298W, strain CLA4, stronger effect = lower value 0.997 | S. cerevisiae deletion strains, locus YNL307C, strain MCK1, stronger effect = lower value 0.995 | S. cerevisiae deletion strains, locus YNL322C, strain KRE1 (second series), stronger effect = lower value 0.995 | S. cerevisiae deletion strains, locus YNL322C, strain KRE1, stronger effect = lower value 0.996 | S. cerevisiae deletion strains, locus YNR049C, strain mso1, stronger effect = lower value 0.997 | S. cerevisiae deletion strains, locus YNR052C, strain pop2, stronger effect = lower value 0.996 | S. cerevisiae deletion strains, locus YOL006C, strain TOP1, stronger effect = lower value 0.928 | S. cerevisiae deletion strains, locus YOL012C, strain htz1 0.85 | S. cerevisiae deletion strains, locus YOL147C, strain pex11, stronger effect = lower value 1 | S. cerevisiae deletion strains, locus YOR001W, strain rrp6, stronger effect = lower value 1.01 | S. cerevisiae deletion strains, locus YOR061W, strain CKA2, stronger effect = lower value 0.969 | S. cerevisiae deletion strains, locus YOR069W, strain VPS5, stronger effect = lower value 1 | S. cerevisiae deletion strains, locus YOR070C, strain gyp1, stronger effect = lower value 1 | S. cerevisiae deletion strains, locus YOR080W, strain dia2, stronger effect = lower value 0.99 | S. cerevisiae deletion strains, locus YOR083W, strain WHI5, stronger effect = lower value 1.02 | S. cerevisiae deletion strains, locus YOR106W, strain vam3, stronger effect = lower value 1.01 | S. cerevisiae deletion strains, locus YOR136W, strain idh2, stronger effect = lower value 0.983 | S. cerevisiae deletion strains, locus YOR144C, strain elg1, stronger effect = lower value 0.994 | S. cerevisiae deletion strains, locus YOR184W, strain ser1, stronger effect = lower value 0.985 | S. cerevisiae deletion strains, locus YOR231W, strain MKK1, stronger effect = lower value 1.05 | S. cerevisiae deletion strains, locus YOR265W, strain rbl2, stronger effect = lower value 0.993 | S. cerevisiae deletion strains, locus YOR270C, strain vph1, stronger effect = lower value 1 | S. cerevisiae deletion strains, locus YOR290C, strain snf2, stronger effect = lower value 0.98 | S. cerevisiae deletion strains, locus YOR316C, strain cot1, stronger effect = lower value 0.986 | S. cerevisiae deletion strains, locus YPL051W, strain arl3, stronger effect = lower value 1.01 | S. cerevisiae deletion strains, locus YPL078C, strain atp4, stronger effect = lower value 1.01 | S. cerevisiae deletion strains, locus YPL106C, strain sse1, stronger effect = lower value 0.992 | S. cerevisiae deletion strains, locus YPL240C, strain hsp82, stronger effect = lower value 0.995 | S. cerevisiae deletion strains, locus YPL256C, strain CLN2, stronger effect = lower value 1.03 | S. cerevisiae deletion strains, locus YPR119W, strain clb2, stronger effect = lower value 0.985 | S. cerevisiae deletion strains, locus YPR141C, strain kar3, stronger effect = lower value 0.99 | S. cerevisiae deletion strains, locus YPR163C, strain tif3, stronger effect = lower value 0.996 | S. cerevisiae deletion strains, locus YPR167C, strain met16, stronger effect = lower value 0.991 | S. cerevisiae deletion strains, strain wtn01, stronger effect = lower value 1.02 | S. cerevisiae strains, strain wild type, stronger effect = lower value 0.983
